Data on 22 compounds can be found in PubChem BioAssay (NCATS).

Inconclusive results are not listed. Where a call stands in place of a potency, no number is given. Activity calls are given as the source filed them. Calls come from the whole dose curve; as a rule, active = well fitted inhibition curve with a large enough effect; inconclusive = small, poorly fitted or top-dose-only effect; inactive = no such curve, though single readings can be large or run the other way.
Potency is the fitted concentration of half-maximal effect.

Sequence of Furin (Homo sapiens) (P09958 whole entry, looked up): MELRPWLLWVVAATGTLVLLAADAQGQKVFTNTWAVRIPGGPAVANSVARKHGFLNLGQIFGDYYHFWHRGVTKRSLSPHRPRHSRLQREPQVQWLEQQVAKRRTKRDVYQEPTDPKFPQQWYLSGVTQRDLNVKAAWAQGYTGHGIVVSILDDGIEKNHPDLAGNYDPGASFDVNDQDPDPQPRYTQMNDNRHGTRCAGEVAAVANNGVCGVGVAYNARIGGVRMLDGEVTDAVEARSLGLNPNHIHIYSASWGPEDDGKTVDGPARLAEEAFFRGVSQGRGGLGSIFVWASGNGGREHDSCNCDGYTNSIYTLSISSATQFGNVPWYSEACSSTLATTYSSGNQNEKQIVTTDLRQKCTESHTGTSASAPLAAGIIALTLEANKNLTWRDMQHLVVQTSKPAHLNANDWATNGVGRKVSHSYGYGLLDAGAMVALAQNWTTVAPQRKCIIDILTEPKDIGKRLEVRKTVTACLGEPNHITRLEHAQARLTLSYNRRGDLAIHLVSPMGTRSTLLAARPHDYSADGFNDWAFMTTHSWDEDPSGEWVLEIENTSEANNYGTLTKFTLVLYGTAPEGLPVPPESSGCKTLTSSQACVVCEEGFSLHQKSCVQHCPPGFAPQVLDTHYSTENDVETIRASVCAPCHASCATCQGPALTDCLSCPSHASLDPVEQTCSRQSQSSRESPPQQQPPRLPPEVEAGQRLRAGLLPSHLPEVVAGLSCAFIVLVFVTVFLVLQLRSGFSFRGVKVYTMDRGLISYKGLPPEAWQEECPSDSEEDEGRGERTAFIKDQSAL

The target of this assay is Furin (Homo sapiens) (UniProt P09958). Description: Furin counterscreen qHTS for Zika virus inhibitors (AID 1347149). Note: nearly all actives have a fitted effect of over 70% in size. Particulars: furin enzymatic counterscreen, fluorogenic substrate; series mostly up to 57.5 µM. The source says:
Avindra Nath, Ph.D., National Institute of Neurological Disorders and Stroke (NINDS), Bethesda, MD
Radhakrishnan Padmanabhan, Ph.D., Georgetown University (GU), Washington D.C.
Zika Virus causes congenital defects, including microcephaly and is associated with Guillain-Barre syndrome, eningoencephalitis and myelitis in infected adult. […] Using a target-based approach, we hope to establish a screening paradigm to uncover novel, cell-active NS2B-NS3 protease (Zika Virus) specific inhibitors from NCATS' collection of small molecules using qHTS.
Four assay panel was created to identify potential Zika Virus inhibitors. Namely, (1) GU unlinked NS2B-NS3 AMC tagged protease qHTS, (2) GU unlinked NS2B-NS3 Rhodamine tagged protease qHTS, (3) NINDS linked NS2B-NS3 AMC tagged protease qHTS, (4) NINDS linked NS2B-NS3 Rhodamine tagged protease qHTS. Active compounds were re-acquired and re-screened to confirm inhibition. Inhibitors were further screened against various confirmatory and counterscreens in dose response format.
Early Translation Branch (ETB)
National Center for Advancing Translational Sciences (NCATS), Rockville, MD
National Institute of Health (NIH), Bethesda, Maryland
1536-well Furin BOC-RVRR-AMC Protocol:
Human recombinant Furin Serine Protease was purchased from Peprotech (catalog #450-47; full length; Rocky Hill, NJ). Briefly, 3 microL of enzyme (final concentrations of 5 nM), in assay buffer (100 mM HEPES pH 7.0, 1 mM CaCl2 with 0.01% Triton X-100) were dispensed into a 1,536-well solid-bottom black plate (Greiner Bio One, Monroe, NC). Twenty-three nL of compounds (final concentration range 7.28 nM to 114 microM) or control Furin Inhibitor I (Dec-RVKR-CMK; final concentration range 0.248 nM to 8.12 microM) were transferred via Wako Pin-tool (Wako Automation, Richmond, VA). Samples were incubated (RT, protected from light) for 15 minutes followed by a 1 microL substrate addition of BOC-RVRR-AMC (final concentration of 2 microM; Km = ~15 muM90). Plates were then read immediately on a ViewLux High-throughput CCD imager (PerkinElmer, Waltham, MA) equipped with standard UV fluorescence optics (340(30) nm excitation, 450(20) nm emission), then incubated (37C, protected from light) for 15 or 30 minutes (~9% conversion). The change in fluorescence intensity over the 15-minute reaction period was normalized against no-inhibitor and no-enzyme controls and the resulting percent inhibition data were fitted to a 4-parameter Hill equation. Furin Inhibitor I was used as intraplate control.
On the technique in general: Counterscreens check selectivity or assay interference.
As for `CC(C)CC(c1c(O)c(C=O)c(O)c(C=O)c1O)C1CCC(C)(O)C2CC(C(C)(C)O)CCC12C` (configuration not stated), the Potency entry is “inactive”.

As to `O=C(O)CC1CCC(c2ccc(-c3ccc(Nc4ccc(C(F)(F)F)nc4)cn3)cc2)CC1` (configuration not stated), the Potency was 78.4 µM (active). With `O=C(Nc1ccccc1)Nc1ccc(-c2ccc(C(=O)C3CCCC3C(=O)O)cc2)cc1` (configuration not stated) the figure was 55.5 µM (active). To `Cc1ccccc1NC(=O)Nc1ccc(CN2C(=O)N([C@@H](CC(C)C)C(=O)N[C@@H](CC(=O)O)c3ccccc3)C(=O)C2(C)C)cc1` belongs “inactive”; to `COc1cc(Nc2ccc([N+](=O)[O-])cc2C(=O)O)cc2ccccc12`, “inactive”. To `Cc1ccc2[nH]c(=O)c(C3=NN(C(=O)CCC(=O)O)C(c4ccc(Br)cc4)C3)c(-c3ccccc3)c2c1` (configuration not stated) belongs 69.8 µM (active); to `C=C1C2CCC3C(CCC4[C@@]3(C)CCC[C@@]4(C)C(=O)O)(C2)[C@@H]1OC(=O)/C(C)=C\C` (some centres not stated), “inactive”; to `COc1cccc(OC)c1-c1cc(C(=O)N[C@@H](CC(C)C)C(=O)O)nn1-c1ccnc2cc(Cl)ccc12`, “inactive”.

Turning to `COc1cc(/C=C/c2ccccc2)c(C(=O)O)c(O)c1CC=C(C)C`, the Potency is 19.3 µM (active). To `CC1(C)CC=C(c2cnc3ccccc3c2)c2cc(C(=O)Nc3ccc(C(=O)O)cc3)ccc21` belongs 44.1 µM (active); to `C=C1CCC2C(C)(C)CCC[C@]2(C)[C@H]1CC/C(C)=C/C(=O)O` (some centres not stated), “inactive”. To `CCc1nnc(NS(=O)(=O)c2ccc(NC(=S)NC(=O)/C=C/c3ccc(F)cc3)cc2)s1` belongs “inactive”; to `COc1cc(Nc2nc3ccccc3nc2NS(=O)(=O)c2cccc(NC(=O)c3ccc(C)c(OC)c3)c2)cc(OC)c1`, “inactive”. As to `COc1cc2c(c(O)c1OC/C=C(\C)CC/C=C(/C)CCC=C(C)C)CN(C(CCC(=O)O)C(=O)O)C2=O` (configuration not stated), the Potency result is “inactive”. Consider `COc1cccc(CNc2ccc(S(=O)(=O)Nc3nc4ccccc4s3)cc2)c1O`, for which the Potency entry was “inactive”.

Turning to `C=CC1(C)C=C2CC[C@H]3[C@@](C)(C(=O)O)CCC[C@]3(C)C2CC1` (some centres not stated), the Potency entry is “inactive”. Take `O=C(O)C1(c2ccc(-c3ccc(Cl)c(Cl)c3)c(F)c2)CC1`: the Potency entry was “inactive”.

Turning to `C=C1C2CCC3CC2(CC(O)C2(O)C1CC(OC1OC(CO)C(O)C(O)C1O)C2(C)C)CC3(C)O` (configuration not stated), the Potency result was “inactive”. With `C/C=C/C=C/C=C/C(=O)O[C@@H]1[C@@H](OC)C2=C(C(=O)N(C(CCC(=O)O)C(=O)O)C2)[C@@]2(C)CCCC(C)(C)[C@H]12` (some centres not stated) the entry was “inactive”. To `C/C(=C\CC/C(C)=C/CC[C@]1(C)CCc2cc(O)cc(C)c2O1)CC/C=C(\C)C(=O)O` belongs “inactive”; to `CC1C(O)C(O)C2C(C(=O)OCCc3ccc(O)cc3)=COC(O[C@@H]3O[C@H](CO)[C@@H](O)[C@H](O)[C@H]3O)C12` (some centres not stated), “inactive”.

On to `CC(=O)OC12CC(C)C(OC(=O)c3ccccc3)C1/C=C(/C)C(OC(=O)c1ccccc1)CC(=O)C(C)(C)/C=C/C(C)C2=O` (configuration not stated), for which the Potency result is “inactive”.
